These results are taken from PubChem BioAssay AID1851 (National Center for Advancing Translational Sciences (NCATS), 2009).

Out of some 16,000 compounds screened, about 5,800 (36%) were called active. Not shown: some 23% with an inconclusive outcome. Calls come from the whole dose curve; as a rule, active = well fitted curve in the direction sought with a large enough effect; inconclusive = small, poorly fitted or top-dose-only effect, or effect the other way; inactive = no such curve, though single readings can be large or run the other way. The list shows a part of the results.
% is set by controls: 0 for no effect and ±100 for the full control effect.

Chain of Cytochrome P450 2C19 (Homo sapiens) (P33261 whole entry, looked up): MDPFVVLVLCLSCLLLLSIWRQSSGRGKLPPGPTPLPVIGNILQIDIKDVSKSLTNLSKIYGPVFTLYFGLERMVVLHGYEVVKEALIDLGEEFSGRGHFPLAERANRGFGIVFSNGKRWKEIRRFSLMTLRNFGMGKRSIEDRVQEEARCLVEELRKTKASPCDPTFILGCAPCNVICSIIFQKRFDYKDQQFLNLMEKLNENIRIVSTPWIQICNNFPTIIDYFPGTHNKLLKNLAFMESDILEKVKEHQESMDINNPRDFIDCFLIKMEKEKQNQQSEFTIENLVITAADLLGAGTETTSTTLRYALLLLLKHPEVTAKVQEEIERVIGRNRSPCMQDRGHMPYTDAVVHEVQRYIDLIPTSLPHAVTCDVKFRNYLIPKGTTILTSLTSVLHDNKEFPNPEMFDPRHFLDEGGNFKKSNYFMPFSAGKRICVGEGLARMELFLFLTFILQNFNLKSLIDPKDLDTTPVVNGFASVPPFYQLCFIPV

This test has as its target Cytochrome P450 2C19 (Homo sapiens) (UniProt P33261). Put plainly: Cytochrome panel assay with activity outcomes. The following applies: recombinant CYP, pro-luciferin dealkylation, luminescence, p450-cyp2c19; series mostly up to 57.1 µM; activity, negative = inhibition: at the top concentration.
Take `CCOC(=O)N/N=C1/C[C@@H](O)[C@@H](O)[C@@H]2[C@@H]3C(=O)N(C4CCCCC4)C(=O)[C@H]3CC[C@@H]12`: the activity, negative = inhibition was -22.2% [at 11.4 µM] (inactive).

Turning to `C[C@@H]1CN2[C@H](c3ccc(Br)cc3)[C@H](C)CC[C@H]2C(=O)O1`, the activity, negative = inhibition is -28.6% [at 11.4 µM] (inactive).

On to `CC(C)NC(=O)CSc1nnc(C2CC2)n1-c1ccccc1`, for which the “activity, negative = inhibition” value is 20.4% (inactive).

Regarding `C[n+]1cc2c3c(ccc2c2ccc4cc5c(cc4c21)OCO5)OCO3`, the AC50 was 6310 nM (active).

As for `O=c1ccc(NS(=O)(=O)c2ccccc2)cn1Cc1ccc(Cl)c(Cl)c1`, the half-maximal activity concentration (AC50) is 200 nM (active).

As to `CC(C)CC1NC(=S)N(C2CCCCC2)C1=O` (stereo unspecified), the half-maximal activity concentration (AC50) is 7940 nM (active).

With `CC(=O)n1c(COS(C)(=O)=O)nc2ccccc21`, the “activity, negative = inhibition” value was 6.98% [at 11.4 µM] (inactive).

As for `O=C1C=C(NCCc2cc(Br)c(O)c(Br)c2)C(=O)c2ncccc21`, the AC50 (commonly the midpoint of the concentration-response curve, whichever way the signal moves) was 501 nM (active).

As for `CC(=O)OC[C@@H]1O[C@H](C/C=N\O[C@@H](C)CN2CCCCc3nc(C)c(C)cc32)C=C[C@@H]1OC(C)=O`, the activity, negative = inhibition is 34.1% [at 11.4 µM] (inactive).

Regarding `O=c1ccc(NS(=O)(=O)c2ccc(Cl)cc2)cn1Cc1ccc(Cl)c(Cl)c1`, the AC50 is 251 nM (active).

On to `CN(C)CCn1c(CO)nc2c1c(=O)n(C)c(=O)n2C`, for which the “activity, negative = inhibition” value was 29.8% [at 11.4 µM] (inactive).

For `Cn1c(=O)c(CCc2ccccc2)nc2cnc(Oc3ccccc3)nc21`, the AC50 is 25100 nM (active).

On to `Clc1ccccc1-c1nc(-c2ccncc2)no1`, for which the AC50 is 63.1 nM (active).

As to `O=c1c2ccccc2nc2n1C(CSCc1cccc(C(F)(F)F)c1)CS2` (stereo unspecified), the AC50 was 251 nM (active).

As to `O=c1cnc2cnc(Nc3ccccc3)nc2n1Cc1cccs1`, the “activity, negative = inhibition” value was -24.6% (inactive).

Regarding `COc1ccc(Oc2ncc3nc(CCc4ccccc4)c(=O)n(C)c3n2)cc1`, the AC50 is 10000 nM (active).

As to `CN(C)c1ncc2nc(-c3cccc(C#N)c3)c(=O)n(C[C@H]3CCCO3)c2n1`, the “activity, negative = inhibition” value was 18.9% (inactive).

As to `COc1ccccc1CN1CC[C@@]2(CCCN(C(C)=O)C2)C1`, the “activity, negative = inhibition” value is 0.515% (inactive).

Consider `N#Cc1ccc(CN2CCC3(CC2)CCN(C(=O)c2cc(C(F)(F)F)cc(C(F)(F)F)c2)CC3)cc1`, for which the “activity, negative = inhibition” value is -15% (inactive).

In the case of `O=C(Nc1cc2c(oc1=O)CCCC2=O)c1ccc(Cl)cc1`, the AC50 is 22400 nM (active).

Take `O=C(Nc1ncc(Cc2cc(Cl)ccc2Cl)s1)c1ccc([N+](=O)[O-])cc1`: the AC50 was 2000 nM (active).

On to `CCC(C)C1NC(=S)N(C2CCCCC2)C1=O` (stereo unspecified), for which the AC50 was 2000 nM (active).

As for `Cc1cc2nc3[nH]c4c(Cl)cc(Cl)cc4c3nc2cc1C`, the activity, negative = inhibition is 32.6% [at 11.4 µM] (inactive).

For the compound `Cc1ccc(S(=O)(=O)Nc2ccc(=O)n(Cc3ccc(Cl)c(Cl)c3)c2)cc1`, the AC50 is 158 nM (active).

In the case of `CCNS(=O)(=O)c1ccc(NC(=O)c2cc(C(F)(F)F)nn2C)cc1`, the “activity, negative = inhibition” value was -28.8% (inactive).

Regarding `C1=C(CN2CCOCC2)COc2c1cccc2OC[C@@H]1CNCCO1`, the “activity, negative = inhibition” value was -40.5% (inactive).
